Bioassay records: PubChem BioAssay, The Scripps Research Institute Molecular Screening Center
In the library only some 3.4% were active in any assay of this set; here they are far more common.
ADAM10 inh = human ADAM10 inhibitors, primary screen, biochemical, QFRET, HTS. inhibition, % at 7 µM. AID 720582, 2013. recombinant ADAM10, EDANS/DABCYL FRET peptide cleavage, 3 h. 370,000 tested, 0.62% active. Disintegrin and metalloproteinase domain-containing protein 10 (Homo sapiens), O14672;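 active means inhibition above a per-campaign cutoff equal to the mean of compounds falling between control-based bounds plus 3 SD, cut at about 20% in these data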
sPLA2-III inh = human group III sPLA2 inhibitors, primary screen, biochemical, QFRET, BODIPY PC-A2 liposome substrate | Group 3 secretory phospholipase A2 (Homo sapiens), Q9NZ20 | QFRET BODIPY PC-A2 liposome hydrolysis, fluorescence | inhibition, % at 12.2 µM | 370,000 tested, 0.56% active | AID 743126, 2013;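 active means inhibition above mean plus 3 SD of compounds lying within the high and low control bounds, cut at about 19% in these data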
ADAM17 inh = ADAM17 inhibitors, primary screen, biochemical, QFRET | recombinant ADAM17, EDANS/DABCYL FRET peptide cleavage | 370,000 tested, 0.83% active | inhibition, % at 6.95 µM | Disintegrin and metalloproteinase domain-containing protein 17 (Homo sapiens), P78536;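 active means inhibition above the mean of compounds lying between control limits plus 3 SD, set per campaign, cut at about 8.5% in these data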
Target sequence (P78536 215-824 limits assumed): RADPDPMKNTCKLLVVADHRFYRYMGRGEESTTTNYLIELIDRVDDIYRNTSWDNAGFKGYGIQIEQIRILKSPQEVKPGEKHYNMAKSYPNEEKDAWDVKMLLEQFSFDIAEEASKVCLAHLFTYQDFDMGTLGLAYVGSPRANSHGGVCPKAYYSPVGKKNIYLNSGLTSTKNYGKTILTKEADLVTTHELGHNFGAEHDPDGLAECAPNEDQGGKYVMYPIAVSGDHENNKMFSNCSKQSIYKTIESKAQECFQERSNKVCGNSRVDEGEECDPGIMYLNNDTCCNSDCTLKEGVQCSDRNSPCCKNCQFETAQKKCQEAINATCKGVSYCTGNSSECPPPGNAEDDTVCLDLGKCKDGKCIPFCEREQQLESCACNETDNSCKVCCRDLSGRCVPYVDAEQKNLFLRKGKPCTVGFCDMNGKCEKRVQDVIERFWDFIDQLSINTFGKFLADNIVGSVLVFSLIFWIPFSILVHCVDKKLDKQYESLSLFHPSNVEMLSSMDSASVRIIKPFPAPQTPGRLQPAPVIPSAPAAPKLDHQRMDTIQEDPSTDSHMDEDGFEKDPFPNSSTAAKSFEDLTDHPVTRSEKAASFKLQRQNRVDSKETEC
PLC-beta3 inh = human PLC-beta3 inhibitors, primary screen, biochemical, fluorescence. 1-phosphatidylinositol 4,5-bisphosphate phosphodiesterase beta-3 (Homo sapiens), Q01970. inhibition, % at 12.2 µM. Purified PLC-beta3, fluorogenic substrate. 370,000 tested, 0.18% active; in the data active means inhibition above about 11%
PLC-gamma1 inh = PLC-gamma1 enzyme inhibitors, primary screen, biochemical, fluorescence, purified enzyme. 1-phosphatidylinositol 4,5-bisphosphate phosphodiesterase gamma-1 (Homo sapiens), P19174. fluorogenic substrate. inhibition, % at 12.2 µM. 370,000 tested, 0.84% active. AID 720700, 2013; in the data active means inhibition above about 9.5%
KLK7 zymogen act = proKLK7 zymogen activators, primary screen, biochemical, fluorescence intensity; Kallikrein-7 (Homo sapiens), P49862; purified proKLK7, EDANS-DABCYL substrate fluorescence; 100% is mature enzyme control, 0% vehicle; activation, % at 7 µM; 370,000 tested, 0.9% active;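 active means activation above the mean of all tested compounds plus 3 SD, computed per campaign excluding outliers beyond control limits, cut at about 13% in these data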
sPLA2 confirm = human group III sPLA2 inhibitors, confirmation, biochemical, QFRET, triplicate. recombinant hGIII-sPLA2, BODIPY PC-A2 QFRET fluorescence. inhibition, % at 12.2 µM. shares compounds with sPLA2-III inh. 2,000 tested, 34% active;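 active means mean inhibition across triplicates above the hit cutoff set in the earlier primary screen, cut at about 19% in these data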
535nm interf = 535nm fluorescence optical interference, confirmation, artefact control for HGIII-sPLA2 inhibitor project, biochemical, QFRET; shares compounds with sPLA2-III inh; 2,000 tested, 8.5% active; inhibition, % at 12.2 µM; BODIPY FL product fluorescence interference;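 active means average inhibition above the solvent-only control mean plus 3 SD, cut at about 6% in these data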
535nm interf DR = 535nm fluorescence optical interference, dose response, artefact control for HGIII-sPLA2 inhibitor project, biochemical, QFRET; shares compounds with sPLA2-III inh; BODIPY FL product fluorescence interference, cell-free; IC50, µM; 240 tested, under 10 active;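 active means IC50 at or below 10 µM; inactive means IC50 above 10 µM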
Numbers stand for hits; i = inactive; nt = no result shown.

SMILES	ADAM10 inh	sPLA2-III inh	ADAM17 inh	PLC-beta3 inh	PLC-gamma1 inh	KLK7 zymogen act	sPLA2 confirm	535nm interf	others
COC(=O)c1cnn(-c2ccc(F)cc2F)c1/C=N/NC(=S)Nc1ccccc1	i	21.6	i	i	i	nt	20.5	i
CCOC(=O)[C@@]12CCCC=C1N(CCc1ccc(Cl)cc1)C(=O)[C@H]2CC(=O)NCCCCc1ccccc1	i	i	i	i	i	i	nt	nt
COC(=O)[C@]12C[C@H](CC(=O)N3CCN(C(=O)C4CC4)CC3)C(=O)N(CCC3=CCCCC3)C1=C[C@H](C(C)(C)C)O[C@@H]2C	i	i	i	i	i	i	nt	nt
CN(C)c1ccc(/C=N/NC(=S)NCc2ccco2)cc1	i	25.9	i	i	i	i	i	i
CCOc1ccc(OCC(=O)Nc2ccc(N3CCCCC3)cc2)cc1	i	i	i	i	i	i	nt	nt
C=CCn1c(SCc2n[nH]c(=S)n2-c2ccccc2)nnc1-c1ccccc1	i	20	i	i	i	i	i	i
COc1cc(-c2n[nH]c(=S)n2-c2cccc(C(F)(F)F)c2)cc(OC)c1OC	i	26	i	i	i	i	25	i
Cc1cc(C)c2nc(NNC(=O)c3ccc(S(=O)(=O)N4CCCC(C)C4)cc3)sc2c1 (centres undefined)	i	36	i	i	i	i	46	6.5
O=C(Nc1ccc(F)cc1)c1oc2ccccc2c1NC(=O)C1CC1	i	i	i	i	i	i	nt	nt
CN(C)c1ccc(N=Nc2nccs2)cc1	i	25	i	i	i	i	45	18
C/C(=N\NC(=S)NCC(C)(C)C)c1cc(F)cc(F)c1O	i	33.1	i	i	i	i	42.7	i	535nm interf DR=i
COc1ccc(C(CNC(=O)c2ccc(NS(=O)(=O)c3ccc(F)c(C)c3)cc2)N2CCOCC2)cc1 (centres undefined)	i	i	i	i	i	i	nt	nt
CC(=O)N1CCN(c2ccc(N3CCN(C(C)=O)[C@@H](C)C3)c(C)c2)[C@H](C)C1	i	i	i	i	i	i	nt	nt
CCn1c(Cc2cccs2)nnc1SCC(=O)Nc1ccc(OCc2ccccc2)cc1	i	i	i	i	i	i	nt	nt
CC(C)C[C@@H]1NC(=O)[C@@H]2CSCCS(=O)(=O)N2C1=O	i	i	i	i	i	i	nt	nt
Cc1ccc(S(=O)(=O)NCCSc2nncn2C)cc1	i	i	i	i	i	i	nt	nt
CCC(C)NC(=O)CSc1ccc(Cl)cc1 (centres undefined)	i	i	i	i	i	i	nt	nt
Cc1cccc2sc(NNC(=O)c3ccc(S(=O)(=O)N4CC(C)CC(C)C4)cc3)nc12 (centres undefined)	i	47	i	i	i	i	47	i
CCOc1ccc2nc(Cl)c(C3CC(c4ccco4)=NN3S(=O)(=O)c3ccccc3)cc2c1 (centres undefined)	i	28.6	i	i	i	i	i	i
Cc1ccc(CNC(=O)CSc2nc3ccccc3[nH]2)cc1	i	i	i	i	i	i	nt	nt
Cc1cc(OC(=O)c2cccc(C(F)(F)F)c2)c([N+](=O)[O-])c(=O)[nH]1	i	22	i	i	i	i	i	i
CCOc1cccc(/C=N/NC(=O)c2ccc3c(c2)OCCO3)c1O	i	i	i	i	i	i	nt	nt
COc1cc(/C=N/NC(=O)c2ccc3c(c2)OCCO3)cc(Br)c1O	i	20	i	i	i	i	i	i
C#CCn1c2ccccc2c(=O)n1C(C)C	i	i	i	i	i	i	nt	nt
CCN(CC)c1ccc(/C=C/c2cc(-c3ccccc3)c3ccccc3n2)cc1	i	25	i	i	i	i	i	i
SMILES	ADAM10 inh	sPLA2-III inh	ADAM17 inh	PLC-beta3 inh	PLC-gamma1 inh	KLK7 zymogen act	sPLA2 confirm	535nm interf	others
CCCCn1nnc(NC(=S)NC(=O)c2cccs2)n1	i	23	i	i	i	i	i	i
Cc1ccc2c(c1)C(=O)C(=O)N2Cc1ccc(C(F)(F)F)cc1	i	30	i	i	i	i	26	i
FC(F)(F)Oc1ccc(Cn2ccc3ccc(-c4ccc5ccn(Cc6ccccc6)c5c4)cc32)cc1	i	i	i	i	i	i	nt	nt
CSc1scc2c1-c1nc(SCC(=O)C(C)(C)C)ncc1CC2	i	i	i	i	i	i	nt	nt
CCCCNC(=O)C1c2ccccc2OCC(=O)N1CC(F)(F)F (centres undefined)	i	20.3	i	i	i	i	i	i
Cc1cccnc1NC(=S)Nc1ccc(F)cc1F	i	20.4	i	i	i	i	21.1	i
O=[N+]([O-])c1ccc(N2N=C(c3ccco3)CC2c2ccccc2)cc1 (centres undefined)	i	23	i	i	i	i	20	9.3
CCn1c(/C=C/c2c(C)n(CC)c3ccccc23)nc2ccccc2c1=O	i	23.9	i	i	i	i	i	i
CCOC(=O)C(=O)NNc1ccc(C)cc1	i	21	i	i	i	i	i	i
Cn1c(CSCc2ccc(Cl)cc2Cl)n[nH]c1=S	i	i	i	i	i	i	nt	nt
CCOC(=O)[C@H]1[C@H]2COc3cc(OC)ccc3[C@@H]2N2C(=O)c3cc(F)ccc3NC(=O)[C@@]12C	i	30.6	i	i	i	i	i	i
CC1=C(C(=O)OCC2CCCO2)C(c2ccccc2)NC(=O)N1 (centres undefined)	i	i	i	i	i	i	nt	nt
CCc1ccc(NC(=O)NNC(=O)c2cc3ccccc3cc2O)cc1	i	27	i	i	i	i	i	i
Cc1cccc(N(C)Cc2nnc(-c3cccc(Br)c3)o2)c1	i	i	i	i	i	i	nt	nt
Cc1ccc(-c2nnc(N(C)C(=O)c3cccnc3)s2)cn1	i	i	i	i	i	i	nt	nt
O=C1c2c([N+](=O)[O-])cc([N+](=O)[O-])cc2S(=O)N1Cc1ccccc1 (centres undefined)	i	i	i	i	i	i	nt	nt
CC(C)(C)OC(=O)N1CCCN(C(=O)Nc2ccc(C(F)(F)F)cc2)CC1	i	i	i	i	i	i	nt	nt
Cc1n[nH]c(=S)n1/N=C/c1ccccc1	i	22	i	i	i	i	21	i
COc1ccc(C(=O)OCCN2CCN(C3CN(Cc4cn(Cc5ccccc5Cl)nn4)S(=O)(=O)C3)CC2)cc1OC (centres undefined)	i	i	i	i	i	i	nt	nt
CCOC(=O)C1=CCN(S(=O)(=O)c2ccc(F)cc2)C1c1ccc(Cl)cc1 (centres undefined)	i	i	i	i	i	i	nt	nt
